Measured values: PubChem BioAssay AID1053144 (Broad Institute, 2014)
The campaign covered roughly 3,400 compounds. About 160 (4.7%) were called active.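 How the source made its calls: active means fitted curve reaches 30% activation at a concentration no higher than the top valid tested dose, luminescence rising; inconclusive means no clear call, values can overlap the other calls; inactive means signal moving opposite to the expected increase, plus the rest.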 These entries were drawn from the full list. Entries with a potency or affinity are not part of this list.

Experiment: TCF/LEF reporter activation in neural progenitors – cell-based, iPS-derived NPC, luciferase, Wnt3a, cherry-pick, dose response (AID 1053144);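 further: Wnt3a stimulus is conditioned medium from Wnt3a-transfected mouse L cells at 5% in well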
Conditions: Wnt3a EC25, 24 h; series mostly up to 26 µM

activation, inactive:
CC(C)(C)C(=O)Nc1ccc(C(=O)Nc2cccnc2)cc1
COc1cc(/C=C/c2ccc3cccc(O)c3n2)cc(Cl)c1OC
COc1cccc(/C=C/c2ccc3cccc(O)c3n2)c1OC
COc1cc(/C=C/C(=O)OCC(=O)NCCc2ccccc2)cc(OC)c1OC
Oc1ccc(Cl)cc1C=NN1CCCCCC1
COc1ccc(-c2nc3ccccc3s2)cc1NC(C)=O
CCN1CCN(C(=O)c2ccc(-c3nc4ccccc4s3)s2)CC1
CN(CCO)c1c2c(nc3cc(-c4cccc(F)c4)nn13)CCCC2
O=C(c1ccccc1)c1nnc(-c2ccccc2F)o1
O=[N+]([O-])c1cccc(C2=NC(c3ccccc3)CO2)c1 (centres undefined)
O=C(c1cc(-c2cccc(O)c2)on1)N1CCCCC1
O=C(c1cc(-c2cccc(O)c2)on1)N1CCOCC1
Cc1cc(=O)oc2cc(OCC(=O)Nc3nccs3)ccc12
Cn1cccc1/C=C1\SC(=O)N(c2ccccc2)C1=O
CCn1cc(S(=O)(=O)CC(=O)Nc2ccc3c(c2)OCO3)c2ccccc21
CC(=O)Oc1ccc(-c2csc(Nc3ccccn3)n2)cc1
CC(=O)c1sc(NC(=O)c2ccc3c(c2)OCO3)nc1C
CC(C)NC(=O)N1CCCN(c2nc3ccc(Cl)cc3s2)CC1
Cc1ccc2c(c1)COc1c3ccc(C(=O)NC(C)C)cc3nn1-2
C=CCNC(=O)c1ccc2c3n(nc2c1)-c1ccc(C)cc1CO3
CC(C)NC(=O)c1ccc2c3n(nc2c1)-c1ccc(Cl)cc1CO3
C[C@@H](CO)NC(=O)c1ccc2c3n(nc2c1)-c1ccc(Cl)cc1CO3
Cc1ccc2c(c1)COc1c3ccc(C(=O)NCCO)cc3nn1-2
O=C(NCCO)c1ccc2c3n(nc2c1)-c1ccccc1CO3
O=C(c1ccco1)N1CCN(c2ccc(N3CCCCC3)nn2)CC1
c1cn2c(Nc3ccc4c(c3)OCCO4)c(-c3ccc(N4CCOCC4)cc3)nc2cn1
Cc1nn(C(=O)c2cccs2)c(N)c1-c1ccccc1
O=C(/C=C/c1ccc([N+](=O)[O-])cc1)Nc1cccnc1
COc1ccc(OC)c(NC(=O)CSc2nnc(C3CCCCC3)n2-c2ccccc2)c1
O=C(COc1ccc2ccccc2c1)N1CCCC1
O=C(OCC(=O)N1CCOCC1)c1ccc2ccccc2c1O
O=C(Nc1ccc(C(=O)c2ccccc2)cc1)c1ccccc1
O=C(Nc1ccc(-c2cn3ccsc3n2)cc1)C1CC1
O=c1c2cc(-c3ccccc3)sc2nc2n1CCC2
CCOC(=O)c1sc2nc(-c3cccnc3)ccc2c1N
CC(C)c1[nH]nc2c1C(C1C=CCCC1)C(C#N)=C(N)O2 (centres undefined)
COc1ccc2cc(CCNC(=O)c3ccco3)c(=O)[nH]c2c1
CCCNC(=O)c1cc(-c2ccc3c(c2)OCO3)on1
CCCNC(=O)c1oc2ccc3c(c2c1C)C(=O)CC(C)(C)O3
Cc1cccn2cc(-c3ccc(F)cc3)nc12
COc1cc2ccc(-c3ccc4ccccc4n3)cc2cc1OC
c1ccc(-c2ccc3ccccc3n2)cc1
Cc1occc1C(=O)NNC(=O)c1ccccc1F
CCCCNc1c(-c2ccc(-c3cccc(Cl)c3)cc2)nc2ccccn12
COc1ccc(C)cc1NC(=O)CSc1nnnn1Cc1ccccc1
COC(=O)c1cc2c(s1)-c1ccc(OC)cc1CC2
COCCNC(=O)c1cc2sc3ccccc3c2s1
CCC1CCC(NC(=O)Nc2cccc(OC)c2)CC1 (centres undefined)
Cc1cc2ncc(-c3ccccc3)nc2cc1C
Oc1ccc(-c2cnc3ccccc3n2)cc1
CCC(=O)n1nc(-c2ccc(Cl)cc2)nc1SC
CCCCC12CN3CCN(CC(C3)/C1=N\NC(=O)c1ccccc1N)C2
CN(C)c1cccc(-c2csc(N3CCC(C(N)=O)CC3)n2)c1
Cc1ccc(C(=O)COC(=O)c2cccc(O)c2)s1
Cn1cccc1C(=O)OCC(=O)c1ccc(Br)s1
CCOc1ccc(N2C(=O)CC(SCCN)C2=O)cc1 (centres undefined)
O=C(Nc1ccccc1)C1=C[C@@H](C2CC2)C[C@@H](OCc2ccc(CO)cc2)O1
O=C1c2ccccc2C(=O)C1c1ccnc2ccccc12
O=C1/C(=C/c2ccc(O)cc2)COc2ccccc21
O=C(Nc1nccs1)c1c(O)c2c([nH]c1=O)CCCC2
O=C(Nc1ccc2ccccc2c1)c1cccc(F)c1
Cc1ccc2cc(NC(=O)c3ccccc3)ccc2n1
COc1cccc(-c2nc(-c3ccccn3)no2)c1OC
CN(C(=O)c1cc2c(=O)n3ccccc3nc2n1C)C1CCCCC1
Brc1ccc(-c2nc(-c3ccccc3)no2)o1
Brc1ccc(-c2noc(-c3ccccc3)n2)o1
O=C(c1ccc(-c2cccc(Cl)c2Cl)o1)N1CCOCC1
O=C(c1ccc(-c2ccccc2Cl)o1)N1CCCCCCC1
CC(C)(C)c1ccc(OCc2ccc(C(=O)NCc3cccnc3)o2)cc1
O=c1ncn(-c2cccc(Cl)c2)c2ccccc12
O=C(Nc1nccs1)c1ccc(N2CCOCC2)c([N+](=O)[O-])c1
O=C(N/N=C/c1cccc(OCc2ccccc2)c1)c1cccs1
Cc1occc1C(=O)N/N=C/C(Br)=C\c1ccccc1
COc1ccc(CN2C(=O)C(C)S/C2=N/N=C/c2ccco2)cc1 (centres undefined)
CCCc1cc(C(=O)NC2CCCCC2)no1
O=C(Nc1nc2cc3c(cc2s1)OCCO3)c1cccs1
CC(=O)Nc1nc2cc3c(cc2s1)OCCO3
Cc1c(C(=O)Nc2ccc(Br)cc2)cnn1C
Nc1nc(N)nc(-c2cccc(Br)c2)n1
Cc1ccc(F)c(CNC(=O)C2(C)CCCN2C(=O)C(C)C)c1F (centres undefined)
Cc1ccc(C(=O)Nc2cccc(-c3ccc(N4CCOCC4)nn3)c2)cc1
O=C(Nc1cccc(-c2ccc(N3CCOCC3)nn2)c1)c1ccc([N+](=O)[O-])cc1
N/C(=N\OC(=O)c1ccc(Cl)cc1Cl)c1cccnc1
COc1ccc(C(=O)Nc2cccc(C)c2)cc1
CN(C)Cc1c(C(=O)Nc2ccccc2)[nH]c2ccccc12
CC1CCN(C(=O)CNC(=O)c2ccc(Br)o2)CC1
COc1cccc(/C=C/c2ccccn2)c1O
COc1ccccc1NC(=O)COc1ccccc1C(=O)c1cnn(-c2ccccc2)c1
O=C(c1cnn(-c2cccc(F)c2)c1)c1ccccc1O
CC(O)C(NS(=O)(=O)c1ccc(Cl)cc1)C(=O)OCCOc1ccc(F)cc1 (centres undefined)
Cc1cnc(NC(=O)c2sc(Nc3ccccc3)nc2N)o1
CC(C)NC(=O)N(C)C[C@H]1Oc2ccc(NC(=O)Nc3ccccc3)cc2C(=O)N([C@H](C)CO)C[C@@H]1C
COc1cccc(CSc2nc3ccccc3[nH]2)c1
COc1cc2sc3cc(NCc4ccc(C)o4)ccc3c(=O)c2cc1OC
COc1ccc(Nc2n[nH]c(C)c2[N+](=O)[O-])cc1
CCOC(=O)C1=C(Nc2ccc(OC)cc2)OCC1=O
CCOc1ccc(C(=O)N(CC(=O)Nc2cccc(C)c2C)CC2CCCO2)cc1OC (centres undefined)
COc1ccc(-c2nnc(-c3cccnc3)o2)cc1
COc1ccc(S(=O)(=O)N2CCOCC2)cc1NC(=O)c1ccc2c(c1)OCCO2
C#CCOC(=O)CCCC(=O)Nc1ccccc1OC
C=CCn1c(C)nc2c(sc3nc4c(cc32)COC(C)(C)C4)c1=O
CCOc1ccc(/C=N/NC(=O)Cn2ccnc2C)cc1
COc1cc(/C=N/Nc2ccc(C(F)(F)F)cn2)ccc1O
O=C1NC(c2ccccc2Cl)=N/C1=C/c1ccco1
c1ccc(-c2cn(CC3CCCCC3)nn2)cc1
COc1cc(C#Cc2ccc3cc(CCO)oc(=O)c3c2)cc(OC)c1
O=c1oc(CCCO)cc2ccc(C#Cc3ccsc3)cc12
CCOC(=O)C1(Cc2cccc(OC)c2)CCCN(C(=O)c2ccccc2C)C1 (centres undefined)
Brc1ccsc1/C=N/Nc1ccccc1
Cc1cccc(C(=O)c2c(N)sc3c2CCCC3)c1
CC(=O)Nc1ccc(NC(=O)CN(c2ccccc2Cl)S(C)(=O)=O)cc1
O=C(c1ccccc1)c1ccc(-c2ccc(O)cc2)cc1
CC(C)OC(=O)c1ccc2nc3ccccc3nc2c1
Cc1nc(C)c(-c2csc(Nc3cccc(O)c3)n2)s1
COc1cccc(NC(=O)c2cccc(Cl)c2)c1
O=C(Nc1nc2ccccc2[nH]1)c1cccc(Cl)c1
O=C(CSc1nncs1)NCCCc1ccccc1
Cc1nc(-c2ccc(NC(=O)c3ccccc3Br)cc2)cs1
CC1=CC(=C2C(=O)c3ccccc3C2=O)C=C(C)N1Cc1ccco1
COC(=O)c1c(NC(C)=O)sc(C(=O)Nc2ccccc2F)c1C
CCCC(=O)Nc1sc(C(=O)Nc2cccc(N)c2)c(C)c1C(=O)OC
CCCc1nc2oc3c(NCC(C)O)ncnc3c2c2c1CCCC2 (centres undefined)
Cc1ccsc1C(=O)OCC(=O)c1ccc[nH]1
Cc1ccsc1C(=O)OCC(=O)N(C)C1CCCCC1
